Most compounds without a hit are left out; they make up all but 2.9% or so of the library.
dFosB activator: activators of mouse delta FosB homodimer | purified delta FosB, TAMRA-CDK5 oligo fluorescence polarization; percent of positive-control signal above neutral wells | P13346 | activation, % at 25 µM | 340,000 compounds, 0.99% hits | AID 493131;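 active = mean activation above about 17%, with every replicate also reaching it, limit read from the data, passing the limit was not always enough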
MEKK3 PB1 HTS: MEKK3-MEK5 PB1 interaction, increase or decrease. binding response (% of control), % at 10 µM. 290,000 compounds, 1.4% hits. bead-based flow cytometry, Alexa488-MEK5 binding to MEKK3; actives lie on both sides; 0 = blocked by unlabeled MEK5, 100 = vehicle. Q99759;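 active = binding response more than 3 SD above or below the average of its plate-row segment, actives on both sides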;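 also: Alexa488 bead fluorescence after subtracting the streptavidin-only scavenger bead signal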
Target sequence (Q99759 whole entry, looked up): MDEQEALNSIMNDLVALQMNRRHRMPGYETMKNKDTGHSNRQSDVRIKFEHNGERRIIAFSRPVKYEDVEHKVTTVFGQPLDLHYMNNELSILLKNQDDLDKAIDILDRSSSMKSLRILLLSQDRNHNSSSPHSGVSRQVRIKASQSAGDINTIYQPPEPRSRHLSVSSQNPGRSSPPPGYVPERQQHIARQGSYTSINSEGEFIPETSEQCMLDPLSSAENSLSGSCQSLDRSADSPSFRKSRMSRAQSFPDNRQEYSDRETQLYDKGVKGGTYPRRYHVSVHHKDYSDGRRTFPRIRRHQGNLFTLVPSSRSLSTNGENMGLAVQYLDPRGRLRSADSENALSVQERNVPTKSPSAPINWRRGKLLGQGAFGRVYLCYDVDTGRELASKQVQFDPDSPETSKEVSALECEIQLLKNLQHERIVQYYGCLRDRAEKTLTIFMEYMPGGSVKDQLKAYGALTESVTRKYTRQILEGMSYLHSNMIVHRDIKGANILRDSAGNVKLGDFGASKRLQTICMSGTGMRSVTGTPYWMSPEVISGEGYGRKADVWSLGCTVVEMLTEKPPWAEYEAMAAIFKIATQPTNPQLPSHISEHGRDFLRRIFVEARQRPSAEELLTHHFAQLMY
MEKK2 mut-MEK5: signal of MEK5 binding to mutant human MEKK2 PB1 domain; bead flow cytometry, Alexa488-MEK5 binding to MEKK2 mutant; percent response, % at 10 µM; 290,000 compounds, 0.35% hits; AID 1530; in the data active = percent response above about 24%, passing the limit was not always enough
MEKK2 WT-MEK5: raises or lowers MEK5 binding to wildtype human MEKK2 PB1 domain; Q9Y2U5; bead flow cytometry, Alexa488-MEK5 binding to MEKK2 WT; actives lie on both sides; binding response (% of control), % at 10 µM; 290,000 compounds, 1.1% hits; in the data active = binding response below about 67% or above about 130%
DNA FID counter: displaces DNA intercalator in HCV helicase counter-screen; DNA fluorescent intercalator displacement, fluorescence; 290,000 compounds, 0.17% hits; inhibition, % at 7.9 µM; in the data active = inhibition above about 37%;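 also: higher means more ethidium bromide displaced from hairpin DNA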
MEKK2wt confirm: raises or lowers MEK5 binding to wildtype human MEKK2, retest. shares compounds with MEKK3 PB1 HTS. bead flow cytometry, Alexa488-MEK5 binding to MEKK2 WT; actives lie on both sides. binding response (% of control), % at 10 µM. 5,900 compounds, 2.4% hits. AID 1892; in the data active = binding response below about 16% or above about 210%; inactive = in between
MEKK2mut-MEK5: signal of MEK5 binding to mutant human MEKK2, retest; shares compounds with MEKK3 PB1 HTS; bead flow cytometry, Alexa488-MEK5 binding to MEKK2 mutant; percent response, % at 10 µM; 5,900 compounds, 2% hits; in the data active = percent response mostly above about 71%, no sharp cut-off; inactive = mostly below about 38%;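 also: higher means compound restores mutant binding toward wildtype level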
MEKK3 confirm: MEKK3-MEK5 PB1 inhibition, single concentration confirmation; AID 1894; binding response (% of control), % at 10 µM; 5,900 compounds, 1.8% hits; shares compounds with MEKK3 PB1 HTS; bead flow cytometry, Alexa488-MEK5 binding to MEKK3; active compounds read low;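 active = binding response below 72% of control, or above a set upper limit, though filed actives all read lower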;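 also: lower values mean stronger disruption of MEK5 binding to MEKK3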
Hits are given with their value; . = inactive; / = not tested or not shown; [ ] = dose if it differs, or a comment.

SMILES	dFosB activator	MEKK3 PB1 HTS	MEKK2 mut-MEK5	MEKK2 WT-MEK5	DNA FID counter	MEKK2wt confirm	MEKK2mut-MEK5	MEKK3 confirm
COc1cccc(OC)c1C(=O)NC(=S)Nc1ccc2c(c1)OCCO2	.	141	.	.	.	.	.	.
Cc1ccc(-c2ccc(SCC(=O)Nc3ccc4c(c3)OCCO4)nn2)cc1	.	.	.	.	.	/	/	/
CCC(=C(c1ccc(OC)cc1)c1ccc(OC)cc1)c1cn(CC(O)CN(CCO)CCO)c2ccccc12 (stereo unspecified)	.	.	.	149	.	.	.	.
Clc1cccc(Nc2nc(-c3cccnc3)cs2)c1	.	/	/	154	.	.	.	.
COC(CN(C)C(=O)c1ccc(CS(=O)(=O)c2ccccc2C)o1)OC	.	.	.	.	.	/	/	/
CCCCC12CN3CCN(CC(C3)/C1=N\NC(=O)Nc1ccccc1)C2	.	.	.	.	.	/	/	/
Cc1ccc(NC(=O)CCC(=O)Nc2nnc(C3CCCCC3)s2)cc1	.	.	.	.	.	/	/	/
CC(=O)Nc1ccc(Nc2cc(C)nc3c(-c4ccc(Cl)cc4)c(C)nn23)cc1	.	.	.	.	.	/	/	/
CCOc1ccccc1CN1CCN(C2CCN(c3ccccc3F)CC2)CC1CCO (stereo unspecified)	.	75[inhibitor]	.	.	.	.	.	.
Cc1ccccc1N=Nc1c(O)n(C)c2ccccc12	.	.	.	.	.	/	/	/
CCOC(=O)Cc1csc(N/N=C/c2ccccc2)n1	.	154.0	.	.	.	.	.	.
CC1CCCC(NC(=O)CN2C(=O)NC(c3ccccc3)(c3ccccc3)C2=O)C1C (stereo unspecified)	.	/	/	/	/	/	/	/
CCN(CC(=O)Nc1c(F)cccc1F)C(=O)CSCC(=O)Nc1cccc(C)c1	.	/	/	/	/	/	/	/
CCCCCOc1ccc(CSC(=N)N)cc1[N+](=O)[O-]	.	.	34.0	148.0	.	.	.	.
COc1ccc(NC(=O)N2CCN(c3ccc([N+](=O)[O-])cc3)CC2)cc1OC	.	45.0[inhibitor]	.	.	.	.	.	.
N/N=C(\c1ccccc1)c1cc(Br)ccc1N	.	.	.	.	.	/	/	/
COc1ccc(NC(=O)c2cc(S(=O)(=O)NCC3COc4ccccc4O3)ccc2F)cc1 (stereo unspecified)	.	.	.	.	.	/	/	/
O=C(C[n+]1cc(Br)cc2ccccc21)c1ccccc1	.	.	.	66[inhibitor]	.	.	.	70
CC(C)(C)C(=O)O/N=C(\N)COc1cccc(Cl)c1	.	.	.	.	.	/	/	/
COc1cccc(O)c1CN1CCC(C(=O)Nc2ccc(-c3cccc(C)c3)cc2)CC1	.	.	61	227	.	.	.	.
CCOC(=O)Cc1csc(N/N=C\c2cccc(Br)c2)n1	.	/	/	/	.	/	/	/
CC(=O)Nc1cc(C(=O)N(C)Cc2ccco2)ccc1Sc1ccc(Cl)cc1	.	142	.	.	.	.	.	.
CCOC(=O)N1CCN(C(=O)c2cccc(S(=O)(=O)Nc3ccc(Br)cc3)c2)CC1	.	/	/	/	/	/	/	/
CNc1ccc(Br)cc(C(=O)/C=C/c2ccc3c(c2)OCO3)c1=O	.	.	.	66[inhibitor]	.	.	.	.
CCOC(=O)c1cnc2cc(C)nn2c1C	.	74[inhibitor]	.	.	.	.	.	.
C[C@H]1C=CC(=O)O[C@H]1c1ccccc1	.	122.0	.	.	/	.	.	.
CC(=O)OCCCNc1cc(Sc2ccc(Cl)cc2)c2nonc2c1[N+](=O)[O-]	.	132.0	.	.	.	.	.	.
COc1ccc(CNC(=O)c2ccc(CS(=O)(=O)c3ccc(C)cc3)o2)cc1	.	.	.	.	.	/	/	/
COc1ccc(NC(=O)N2CCN(C(=O)C(Cc3ccc(F)cc3)NC(C)=O)CC2)cc1 (stereo unspecified)	.	.	.	.	.	/	/	/

Screening data as filed in PubChem.
